Experimental data reported in PubChem BioAssay (NCI).
Compounds without any hit were thinned out: in the full panel of roughly 79,000, 15% have a hit. Calls of active or inactive are those of the source. Rule as the data show it: active = growth inhibition above about 70%; inactive = the rest.

How the values were obtained:
[1] = NCI Yeast Anticancer Drug Screen. Data for the rad52 strain (AID 147);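 also: 0% = growth of vehicle-treated control cultures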; conditions: S. cerevisiae rad52 mutant growth inhibition, active compounds read high
Summary of the method: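 Screen used a yeast mutant impaired in DNA repair. After compound exposure, growth was measured. Values reflect inhibition compared with vehicle-treated cells.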

[2] = NCI Yeast Anticancer Drug Screen. Data for the wt1 strain (AID 149);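 also: 0% = growth of vehicle-treated wt1 cultures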; conditions: S. cerevisiae wt1 strain (SPY 50644) growth inhibition, active compounds read high
Summary of the method: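 Using yeast strain wt1, compound-induced growth inhibition was determined against vehicle-treated cultures.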

[3] = NCI Yeast Anticancer Drug Screen. Data for the rad50EPP+ strain (AID 151);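 also: 0% = growth of vehicle-treated control cultures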; conditions: S. cerevisiae rad50 mutant strain, active compounds read high
Summary of the method: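 Exposing the rad50EPP+ strain to each compound, growth was compared with vehicle-only cultures to give inhibition.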

[4] = NCI Yeast Anticancer Drug Screen. Data for the mgt1 strain (AID 153); conditions: S. cerevisiae mgt1 mutant growth inhibition, active compounds read high
Summary of the method: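 Genetically defined yeast (mgt1) treated with compound; inhibition of growth expressed against vehicle-treated controls.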

[5] = NCI Yeast Anticancer Drug Screen. Data for the rad50 strain (AID 155);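 also: 0% = growth of vehicle-only cultures of the same strain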; conditions: S. cerevisiae rad50 strain growth inhibition, active compounds read high
Summary of the method: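 Relative growth inhibition (compound vs vehicle) was measured in yeast with a defined repair-gene alteration.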

[6] = NCI Yeast Anticancer Drug Screen. Data for the mec2-1 strain (AID 157); conditions: S. cerevisiae mec2-1 strain, active compounds read high
Summary of the method: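 Readout is yeast growth inhibition, normalised to vehicle-treated controls, in the mec2-1 strain exposed to compound.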

[7] = NCI Yeast Anticancer Drug Screen. Data for the rad14 strain (AID 159);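 also: 0% = growth of vehicle-treated control cultures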; conditions: S. cerevisiae rad14 strain growth inhibition, active compounds read high
Summary of the method: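 Screen for anticancer potential: a yeast strain altered in DNA damage repair is grown with compound, and reduced growth is quantified against vehicle controls.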

[8] = NCI Yeast Anticancer Drug Screen. Data for the sgs1 mgt1 strain (AID 161);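 also: 0% = growth of cultures given vehicle only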; conditions: S. cerevisiae sgs1 mgt1 strain, active compounds read high
Summary of the method: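 Growth of a repair-deficient yeast mutant was monitored after compound treatment and expressed as inhibition relative to vehicle-treated cultures.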

[9] = NCI Yeast Anticancer Drug Screen. Data for the CLN2oe strain (AID 163);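 also: 0% = growth of vehicle-only control cultures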; conditions: S. cerevisiae CLN2oe strain, active compounds read high
Summary of the method: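 Values reflect how much compound exposure reduced yeast growth, referenced to vehicle-exposed cells. Assay organism is a strain with a defined genetic change affecting cell-cycle control.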

[10] = NCI Yeast Anticancer Drug Screen. Data for the cln2 rad14 strain (AID 165);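 also: 0% = growth equal to vehicle treated cultures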; conditions: S. cerevisiae cln2 rad14 strain, active compounds read high
Summary of the method: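 Relative to vehicle controls, growth inhibition of compound-treated cln2 rad14 yeast was recorded.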

[11] = NCI Yeast Anticancer Drug Screen. Data for the bub3 strain (AID 167); conditions: S. cerevisiae bub3 mutant strain, active compounds read high
Summary of the method: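 Screening used yeast with an engineered genetic alteration affecting cell cycle control. Compound-exposed cultures were compared with vehicle cultures, and reduced growth was taken as inhibition.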

[12] = NCI Yeast Anticancer Drug Screen. Data for the wt2 strain (AID 169);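 also: 0% = growth of vehicle-treated yeast cultures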; conditions: S. cerevisiae wt2 strain growth inhibition, active compounds read high
Summary of the method: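 Values express reduction in yeast growth under compound treatment, referenced to vehicle-treated cells.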

[13] = NCI Yeast Anticancer Drug Screen. Data for the sgs1 strain (AID 173);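 also: 0% = growth of vehicle-only control cultures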; conditions: S. cerevisiae sgs1 mutant, active compounds read high
Summary of the method: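 Treat defined-mutant yeast with compound; measure growth; calculate inhibition relative to vehicle-treated cells.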

[14] = NCI Yeast Anticancer Drug Screen. Data for the mlh1 rad18 strain (AID 175); conditions: S. cerevisiae mlh1 rad18 strain growth inhibition, active compounds read high
Summary of the method: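 Test agents were incubated with a yeast strain of defined genotype (DNA damage repair defect). Inhibition of growth was derived by comparison with vehicle-exposed cultures.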

[15] = NCI Yeast Anticancer Drug Screen. Data for the rad18 strain (AID 177); conditions: S. cerevisiae rad18 mutant growth inhibition, active compounds read high
Summary of the method: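 A genetically defined yeast mutant impaired in DNA damage repair was treated with test compounds, then its growth was measured against cultures receiving vehicle alone.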

[16] = at 5.0 µM (retest, dose inferred, filed as 0.5)
[17] = at 50.0 µM (retest, dose inferred, filed as 5.0)

Measured: growth inhibition

S=C(Nc1ccc(Cl)c(Cl)c1)SCc1ccc2c(c1)OCO2
active: [1]; at 11.0 µM 99% | [1]; at 33.0 µM 99% | [1]; at 100.0 µM 94% | [2]; at 11.0 µM 100% | [2]; at 33.0 µM 99% | [2]; at 100.0 µM 96% | [3]; at 3.7 µM 84% | [3]; at 11.0 µM 99% | [3]; at 33.0 µM 99% | [3]; at 100.0 µM 97% | [4]; at 11.0 µM 99% | [4]; at 33.0 µM 99% | [4]; at 100.0 µM 97% | [5]; at 11.0 µM 99% | [5]; at 33.0 µM 99% | [5]; [17] 97% | [5]; at 50.0 µM 87.3% | [5]; at 100.0 µM 94% | [6]; [16] 78% | [6]; at 11.0 µM 100% | [6]; at 33.0 µM 99% | [6]; [17] 98% | [6]; at 50.0 µM 92.1% | [6]; at 100.0 µM 97% | [7]; at 11.0 µM 100% | [7]; at 33.0 µM 99% | [7]; at 100.0 µM 96% | [8]; [16] 77% | [8]; [17] 98% | [8]; at 50.0 µM 89.6% | [9]; at 11.0 µM 99% | [9]; at 33.0 µM 99% | [9]; at 100.0 µM 93% | [10]; [17] 97% | [10]; at 50.0 µM 87.6% | [11]; [16] 76% | [11]; at 11.0 µM 99% | [11]; at 33.0 µM 99% | [11]; [17] 98% | [11]; at 50.0 µM 88.2% | [11]; at 100.0 µM 96% | [12]; at 3.7 µM 90% | [12]; at 11.0 µM 100% | [12]; at 33.0 µM 100% | [12]; at 100.0 µM 97% | [13]; at 11.0 µM 99% | [13]; at 33.0 µM 99% | [13]; at 100.0 µM 96% | [14]; [16] 90% | [14]; [17] 97% | [14]; at 50.0 µM 88.7% | [15]; at 11.0 µM 99% | [15]; at 33.0 µM 99% | [15]; at 100.0 µM 96%
inactive: [1]; at 1.2 µM 6% | [1]; at 3.7 µM 54% | [2]; at 1.2 µM 1% | [2]; at 3.7 µM 49% | [3]; at 1.2 µM 27% | [4]; at 1.2 µM -2% | [4]; at 3.7 µM 15% | [5]; at 1.2 µM -4% | [5]; at 3.7 µM 40% | [5]; [16] 52% | [6]; at 1.2 µM -2% | [6]; at 3.7 µM 6% | [7]; at 1.2 µM 4% | [7]; at 3.7 µM 54% | [9]; at 1.2 µM -4% | [9]; at 3.7 µM -13% | [10]; [16] 5% | [11]; at 1.2 µM -7% | [11]; at 3.7 µM 29% | [12]; at 1.2 µM 14% | [13]; at 1.2 µM 6% | [13]; at 3.7 µM 38% | [15]; at 1.2 µM -7% | [15]; at 3.7 µM 34%

Cc1ccc(CSC(N)=Nc2ccccc2)cc1C
inactive: [1]; at 1.2 µM 20% | [1]; at 3.7 µM 21% | [1]; at 11.0 µM 21% | [1]; at 33.0 µM 24% | [1]; at 100.0 µM 30% | [2]; at 1.2 µM 3% | [2]; at 3.7 µM 13% | [2]; at 11.0 µM 0% | [2]; at 33.0 µM 4% | [2]; at 100.0 µM 21% | [3]; at 1.2 µM 4% | [3]; at 3.7 µM 12% | [3]; at 11.0 µM 11% | [3]; at 33.0 µM 4% | [3]; at 100.0 µM 15% | [4]; at 1.2 µM 6% | [4]; at 3.7 µM -1% | [4]; at 11.0 µM -8% | [4]; at 33.0 µM 14% | [5]; at 1.2 µM 9% | [5]; at 3.7 µM 5% | [5]; [16] 5% | [5]; at 11.0 µM 14% | [5]; at 33.0 µM 22% | [5]; [17] 40% | [5]; at 50.0 µM 61.5% | [5]; at 100.0 µM 30% | [6]; at 1.2 µM -3% | [6]; at 3.7 µM 10%
active: [4]; at 100.0 µM 81%
